The values below come from PubChem BioAssay (NCI).

The structures appear in SMILES notation. Compounds without any hit were thinned out: in the full panel of roughly 83,000, 20% have a hit.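 Interpretation: 100, growth as untreated; towards 0, rising growth inhibition; 0, no net growth; 0 to -100, cell death. Compounds scoring below 10 were considered active.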 Unmarked numbers belong to inactive results. Calls of active or inactive are those of the source.

Some test systems named below: T-47D breast; BT-549 breast; MDA-MB-435 melanoma; SW-620 colon; MCF7 breast; HCT-116 colon; HCC-2998 colon; KM12 colon.
Assay in all cases: NCI-60 one-dose screen, 48 h (100 = growth as untreated, 0 = no growth, -100 = all killed)
Holding throughout (conditions): 10 µM unless noted

Turning to `COc1cc(/C=C/C(=O)c2ccc(NC(=O)CN3CCN(c4cc5c(cc4F)c(=O)c(C(=O)O)cn5C4CC4)CC3)cc2)cc(OC)c1OC`, the growth is 17.5% in the assay with T-47D breast; -86.7% (active) with BT-549 breast; -1.52% (active) in the assay on MDA-MB-435 melanoma; 6.38% (active) with SW-620 colon; 26.5% in the assay with MCF7 breast; -88.2% (active) in the assay with HCT-116 colon. Also, the growth with HCC-2998 colon is -11.6% (active); in the assay on KM12 colon, -65.1% (active).

`C=C1C(=O)O[C@H]2[C@H]1CC/C(COC(=O)NCCc1cccc(OC)c1)=C\CC[C@@]1(C)O[C@@H]21`: the growth in the assay with T-47D breast is 20.4%; with BT-549 breast, 27.8%; in the assay with MDA-MB-435 melanoma it was 39.6%; with SW-620 colon it was -10.8% (active); in the assay on MCF7 breast it was 14.7%; in the assay with HCT-116 colon, -63.9% (active). The growth in the assay on HCC-2998 colon was 83.5%; in the assay on KM12 colon, 63.7%.

`Nc1c(C(=O)Nc2ccccc2)sc2nc3c(cc12)CCCCC3`: the growth in the assay with T-47D breast was 42.2%; in the assay with BT-549 breast it was 48.8%; in the assay on MDA-MB-435 melanoma it was -50.7% (active); in the assay with SW-620 colon, 24.2%; with MCF7 breast, 12.1%; in the assay with HCT-116 colon, 11.2%. Also, the growth is 43.5% in the assay on HCC-2998 colon and 12.2% in the assay with KM12 colon.

For the molecule `CCNC(=O)C1CCCN1C(=O)C(CCCN=C(N)N)NC(=O)C(CC(C)C)NC(=O)C(CC(C)C)NC(=O)C(Cc1ccc(O)cc1)NC(=O)C(CO)NC(=O)C(Cc1c[nH]c2ccccc12)NC(=O)C(Cc1cnc[nH]1)NC(=O)C1CCC(=O)N1` (stereo not drawn), the growth in the assay with T-47D breast is 104%; with BT-549 breast, 113%; in the assay on MDA-MB-435 melanoma, 105%; in the assay with SW-620 colon, 89.4%; in the assay with MCF7 breast, 86.1%; in the assay on HCT-116 colon, 95.2%. For the same molecule, the growth is 94.4% with HCC-2998 colon and 104% with KM12 colon.

As for `CSc1ccccc1C#C/C=C\C#Cc1ccccc1N1CCCC1=O`, the growth with T-47D breast was 63.2%; with BT-549 breast it was 69.7%; with MDA-MB-435 melanoma it was 8.9% (active); in the assay on SW-620 colon, 26.9%; with MCF7 breast, 37.6%; in the assay with HCT-116 colon, 34.4%. Moreover, the growth in the assay with HCC-2998 colon was 50.2%; in the assay on KM12 colon it was 44.4%.

In the case of `CC(C)[C@H](CO)Nc1nc(Nc2ccc(C(=O)NCCNS(=O)(=O)c3cccc4c(N(C)C)cccc34)c(Cl)c2)c2ncn(C(C)C)c2n1`, the growth with T-47D breast was 20.6%; in the assay on BT-549 breast, -37.9% (active); with MDA-MB-435 melanoma, 0.754% (active); in the assay with SW-620 colon it was 4.97% (active); in the assay with MCF7 breast, 6.04% (active); in the assay with HCT-116 colon, 4.44% (active). Further, the growth in the assay with HCC-2998 colon is 15.7%; in the assay on KM12 colon it was -9.33% (active).

In the case of `c1ccc([P+](CCC[P+](c2ccccc2)(c2ccccc2)c2ccccc2)(c2ccccc2)c2ccccc2)cc1`, the growth in the assay with T-47D breast is 45.2%; with BT-549 breast, 75.9%; with MDA-MB-435 melanoma, 38.6%; in the assay with SW-620 colon, 85.4%; with MCF7 breast it was 59%; with HCT-116 colon it was 67.5%. For the same molecule, the results for the growth in the assay on HCC-2998 colon and in the assay on KM12 colon were 48.1% and 45.5%, respectively.

As to `CCCCCCCCCCCCNC(=S)N/N=C/c1ccc(Cl)c(Cl)c1`, the growth with T-47D breast is 94.9%; in the assay with BT-549 breast, 120%; in the assay with MDA-MB-435 melanoma it was 98.8%; with SW-620 colon, 110%; with MCF7 breast it was 102%; in the assay on HCT-116 colon, 102%. Further, the values for the growth in the assay on HCC-2998 colon and in the assay with KM12 colon were 106% and 102%, respectively.

`COc1cc(C(=O)/C=C/c2cc(C(=O)c3cc(OC)c(OC)c(OC)c3)ccc2OC)ccc1N`: the growth in the assay on T-47D breast was 18%; in the assay on BT-549 breast, -51.3% (active); in the assay with MDA-MB-435 melanoma it was 2.47% (active); with SW-620 colon, -57.3% (active); with MCF7 breast, 6.6% (active); with HCT-116 colon, -73.8% (active). Also, the growth in the assay on HCC-2998 colon was -80% (active); in the assay on KM12 colon, -57.2% (active).

Regarding `COc1cccc(/C=C/C(=O)c2sc(Nc3ccc(O)cc3)nc2C)c1`, the growth in the assay on T-47D breast was 90.8%; with BT-549 breast, 14.6%; with MDA-MB-435 melanoma it was 88.4%; in the assay with SW-620 colon, 110%; in the assay with MCF7 breast, 72.2%; in the assay on HCT-116 colon, 87.4%. Besides, the growth is 105% with HCC-2998 colon and 78.4% with KM12 colon.

Turning to `O=C1c2ccccc2C(=O)c2c(N=Nc3sc(=O)[nH]c3S)cccc21`, the growth in the assay with T-47D breast was 82.4%; in the assay with BT-549 breast it was 109%; with MDA-MB-435 melanoma it was 100%; in the assay with SW-620 colon, 90%; in the assay on MCF7 breast, 72%; in the assay with HCT-116 colon, 95.7%. The growth in the assay on HCC-2998 colon was 102%; in the assay on KM12 colon, 90.3%.

With `O=C(CNc1c(Cl)cccc1Cl)Nc1ccc(-c2nc3ccccc3s2)cc1`, the growth in the assay with T-47D breast was -19% (active); in the assay on BT-549 breast it was 22%; in the assay on MDA-MB-435 melanoma it was 67.9%; in the assay with SW-620 colon it was 35.3%; with MCF7 breast, 14.6%; in the assay with HCT-116 colon, 29.9%. In addition, the figures for the growth in the assay with HCC-2998 colon and in the assay on KM12 colon were 35.6% and 91.3%, respectively.

For the molecule `O=C1CCCCN1CCCCC#Cc1ccccc1C#Cc1ccc([N+](=O)[O-])cc1`, the growth in the assay on T-47D breast was 49.4%; in the assay on BT-549 breast, 65.9%; with MDA-MB-435 melanoma, 45.5%; in the assay with SW-620 colon, 27.3%; with MCF7 breast, 49.6%; in the assay with HCT-116 colon it was 23.1%. Moreover, the growth is 67.2% in the assay with HCC-2998 colon and 27.2% with KM12 colon.

For `CC(C)C(C(=O)CCN(C)C)c1ccc(Cl)cc1` (stereo not drawn), the growth with T-47D breast was 82.9%; in the assay on BT-549 breast, 90.5%; in the assay on MDA-MB-435 melanoma, 107%; with SW-620 colon it was 108%; in the assay with MCF7 breast, 87.4%; with HCT-116 colon, 79.9%. Further, the growth with HCC-2998 colon and in the assay on KM12 colon was 104% in each case.

As to `CC/C=C\C[C@H](O)C/C=C1/C(=O)C(Cl)=C[C@@H]1C/C=C\CCCC(=O)OC`, the growth with T-47D breast was -16.9% (active); with BT-549 breast, -85.5% (active); in the assay on MDA-MB-435 melanoma, -43.7% (active); in the assay with SW-620 colon it was -55.3% (active); in the assay on MCF7 breast, -71.2% (active); in the assay with HCT-116 colon, -83.7% (active). Also, the growth with HCC-2998 colon is -92.1% (active); in the assay with KM12 colon it was -81.5% (active).

As to `C=C1C(=O)O[C@H]2[C@H]1CC/C(COC(=O)NCc1cc(OC)c(OC)c(OC)c1)=C\CC[C@@]1(C)O[C@@H]21`, the growth was 34% with T-47D breast; 55.1% in the assay with BT-549 breast; 62.8% in the assay on MDA-MB-435 melanoma; 15.6% with SW-620 colon; 17% in the assay on MCF7 breast; 18.7% with HCT-116 colon. The values for the growth in the assay with HCC-2998 colon and in the assay on KM12 colon were 101% and 92%, respectively.
